# According to the supplement of paper PMC10338343:
# ± gives the standard deviation. Whole data set: some 3,700 sequences, median “pre-steady-state target cleavage rate” near 0.02, cut for the highest 2% near 0.23. Many of the other results were omitted from the sample, so the highest values are more common in it than they were.
# System: MILI (PIWIL2) piRISC loaded with Kctd7 piRNA (26 nt)
# Assay: pre-steady-state target cleavage rate (min^-1); MIWI and MILI are mouse PIWI proteins and EfPiwi is from a freshwater sponge; tags in brackets are library labels; higher = faster piRNA-guided slicing of the target
# Settings: guide: Kctd7 piRNA 5'p-UGUUAAUCUCUCAGAGAAGGUGACAG; auxiliary factor: 500 nM mouse GTSF1
# Experimental: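 Cleave-'n-Seq: a library of target RNAs (target site embedded in constant flanks, ACAGCATTCCGCGTTAGTGATATCCG... 5' flank; DNA-blocked outside the site) at 0.1 nM was incubated with 1 nM active mouse MILI or MIWI piRISC (synthetic 5'-monophosphorylated piRNA guide) with or without 500 nM mouse GTSF1 at 33 °C for 1 min to 16 h. Uncleaved targets were sequenced and normalised to non-target controls, and the pooled three trials were fitted to a burst-and-steady-state model to give the pre-steady-state cleavage rate (min^-1; k3 is constrained to at most 1e-4). Sequence is the target site only; target names encode pairing extent (gX:gY) and contiguous / 1-mismatch / 2-mismatch / bulge geometry. Fits with R² ≤ 0 are excluded.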
row,Sequence,pre-steady-state target cleavage rate
1,UAGUGACUCACCUUGUCUGAGACAUUAACA,0.0647 ± 0.011
2,UAGUGACACAGGUUCUCUGAGAGAUUAACA,0.0267 ± 0.0054
3,UAGUGUGUCACCUUCUCUGAGAGAUUAACCA,0.236 ± 0.021
4,UAGUCUGACACCUUCUCUGAGAGUUUAACA,0.109 ± 0.016
5,UAGUGACAGUCCUUCUCUAAGAGAUUAACA,0.0523 ± 0.012
6,UAGUGUGUCAGCUUCUCAGAGAGAUUAACA,0.0938 ± 0.0081
7,UAGUGACAGUGGAACUCUGAGAGUUAAACA,< 0.0001
8,UAGUCUGUCACCUUCUCUGAGAGAUUGAACA,0.214 ± 0.029
9,UAGUGAGUCAGCUUCUCUGAGAGAUUUACA,0.1 ± 0.018
10,UAGUGAGUCACCUUCUCUGAGAGUUAACA,0.253 ± 0.077
11,UAGUGUGUCACCUUCUCUGAGAGAUUAACC [g2:g25:cont:t1C],0.202 ± 0.014
12,UAGUGACAGUGGAAGACUGACAGAUUUACA,< 0.0001
13,UAGUGACACAGGUUCUCUGAGAGAUUAAGA,0.00675 ± 0.0025
14,UAGUGACAGUCCUUCUCUGUGAGAUUAACA,0.033 ± 0.0057
15,UAGUGAGUCACCUUCUCUGAGAGAUUAUCA,0.197 ± 0.037
16,UAGUGUGUCACCUUCUCUGAGAGAUUAACU [g2:g25:cont:t1U],0.187 ± 0.015
17,UAGUGACUCACCUUCUCUGAGAGUUUAACA,0.118 ± 0.028
18,UAGUGACUCACCUUGCUCUGAGAGAUUAACA,0.048 ± 0.016
19,UAGUGACACACCAUCUCUGAGAGAUUAUGA,0.00752 ± 0.0041
20,UAGUGUGUCACCUUUUCUGAGAGAUUAACA,0.249 ± 0.02
21,UAGUCUGUCACCUGCUCUGAGAGAUUAACA,0.175 ± 0.011
22,UAGUGAGUCACCUUCUUUGAGAGAUUAACA,0.334 ± 0.029
23,UAGUGAGUGACCUUCUCUGAGAGAUAAACA,0.0814 ± 0.021

row,Sequence,pre-steady-state target cleavage rate
1,UAGUGACACAGCUUCUCUGAGAGAUAAACA,0.0211 ± 0.0068
2,UAGUGUGUCACCUUCUCUGAGAGUUAAACA,0.146 ± 0.049
3,UAGUGAGUCACGUUCUCUGUGAGAUUAACA,0.0376 ± 0.0033
4,UAGUGACACACCUUCUCUCAGAGAUUAUGA,0.00858 ± 0.0045
5,UAGUGAGUCACCUUCUCUGAGAGAUAACA,0.107 ± 0.038
6,UAGUGUGUCACCAUCUCUGAGAGAUUUACA,0.158 ± 0.033
7,UAGUCUGUCACCUUCUCUGAGAGAUUAAACA,0.147 ± 0.018
8,UAGUGAGUCACCUGCUCUGAGAGAUUAACA,0.169 ± 0.018
9,UAGUCUGUCACCUUCUCUGAGAGAUGUAACA,0.211 ± 0.03
10,UAGUGACACACCUUCUCUGAGAGAUCAACA,0.0804 ± 0.024
11,UAGUGAGUCACCUUCUCUGAGAGAUCUAACA,0.171 ± 0.035
12,UAGUGACUCACCUUCUGUGAGAGAUUUUGA,0.00903 ± 0.0039
13,UAGUGAGUCACCUACUCUGAGAGAUUUACA,0.164 ± 0.053
14,UAGUGACAGUCCUUCUCUGAGGAGAUUAACA,0.00431 ± 0.0026
15,UAGUGAGUGACCUUCUCUGAGAGAUUAACA,0.157 ± 0.0097
16,UAGUGAGUCACCUUCUCGAGAGAUUAACA,0.0598 ± 0.015
17,UAGUGAGUCACCUUCUCUGAGAGAUUAAA,0.202 ± 0.045
18,UAGUGACAGUCCUUCUCUGAGUCAUUAAGA,< 0.0001
19,UAGUCUGUCACCUUCUCUGAGAGAUUCAACA,0.324 ± 0.061
20,UAGUGACUCACCUUCUCUGAGAGAUUAAA,0.13 ± 0.031
21,UAGUGAGUCACCUUCUCUGAGAGUUAAACA,0.297 ± 0.086
22,UAGUCUGUCACCUUCUUGAGAGAUUAACA,0.07 ± 0.023
23,UAGUGACAGUCCUUCUAUGAGAGAUUAACA,0.0377 ± 0.013

row,Sequence,pre-steady-state target cleavage rate
1,UAGUCUGUCACCUUCUCUGAGAGUUAACA,0.278 ± 0.082
2,UAGUGAGUCACCUUCUCUGAGAGUUUUACA,0.257 ± 0.078
3,UAGUGAGUCAGCUACUCUGAGAGAUUAACA,0.135 ± 0.01
4,UAGUGACUCACCUUCUCUGAGAGAUUCACA,0.314 ± 0.091
5,UAGUGUGUCACCUUCUCUGAGAGUAAAACA,0.194 ± 0.057
6,UAGUGAGUCACCUUCUCUGAGAGUAAAACA,0.14 ± 0.045
7,UAGUGUGUCACCUUGCUCUGAGAGAUUAACA,0.248 ± 0.061
8,UAGUCUGUCACCAUCACUGAGAGAUUAACA,0.11 ± 0.0083
9,UAGUGUGUCACCGUCUCUGAGAGAUUAACA,0.113 ± 0.012
10,UAGUGUGUCAGCUUCUCUGUGAGAUUAACA,0.0415 ± 0.0032
11,UAGUGACAGACCUUAUCUGAGAGAUUAACA,0.0894 ± 0.017
12,UAGUGUGUCACCUUCUCUGAGAGAAUUAACA,0.277 ± 0.048
13,UAGUCUGUCACCUUCUCUGAGAGUUUUACA,0.171 ± 0.054
14,UAGUGACACACCUUCUCUCUGAGAUUAACA,0.00653 ± 0.0037
15,UAGUGACAGAACCUUCUCUGAGAGAUUAACA,0.0771 ± 0.01
16,UAGUGACACAACCUUCUCUGAGAGAUUAACA,0.155 ± 0.018
17,UAGUCAGUCACCAUCUCUGAGAGAUUAACA,0.171 ± 0.0086
18,UAGUCUGUCACCUUCUCUGAGAGAAUUAACA,0.32 ± 0.051
19,UAGUCUGUCACCUUCUCUGAGAGUAUAACA,0.122 ± 0.022
20,UAGUGAGUCACCUUCUCUGAGAGAUUAACC [g2:g24:cont:t1C],0.192 ± 0.018
21,UAGUCUGUCUCCUUCUCUGAGAGAUUAUGA,0.0111 ± 0.0041
22,UAGUGACUCACCUUCAGUGAGAGAUUAACA,0.0471 ± 0.0078
23,UAGUGAGUCACCAUCUCUGACAGAUUAACA,0.0409 ± 0.0068

row,Sequence,pre-steady-state target cleavage rate
1,UAGUGACAGACCUUCUCUGAGAGAUUAGCA,0.0252 ± 0.013
2,UAGUGACAGACCUUCUGUGAGAGAUUAACA,0.087 ± 0.012
3,UAGUGACUCUCCUUCUGUGAGAGAUUAACA,0.0558 ± 0.01
4,UAGUGACUCACCUUCUGUGACAGAUUAACA,0.0678 ± 0.011
5,UAGUGACAGUGGAACUCUGACAGAUUAUCA,< 0.0001
6,UAGUGACAGUGGAAGAGUGACAGAUUAACA,< 0.0001
7,UAGUGUGAUCACCUUCUCUGAGAGAUUAACA,0.24 ± 0.018
8,UAGUGAGUACACCUUCUCUGAGAGAUUAACA,0.237 ± 0.019
9,UAGUGAGUCACCUUCUCUGAGAGAUUAACA [g2:g24:cont:t1A],0.25 ± 0.021
10,UAGUGUGUCACCUACACUGAGAGAUUAACA,0.15 ± 0.011
11,UAGUGAGUCACCUUCUGAGAGAGAUUAACA,0.074 ± 0.011
12,UAGUGACAGUCCUUCUCUGAGAGAUUACCA,0.00831 ± 0.0032
13,UAGUGACUCACCUUCUCUGAGAGAUUAAACA,0.251 ± 0.035
14,UAGUCUGUCACCUUCUCUGAGAGAUUUAACA,0.245 ± 0.023
15,UAGUGUGUCACCUUCUUUGAGAGAUUAACA,0.229 ± 0.016
16,UAGUGUCUCACCUUCUCUGAGAGAUUAUGA,0.0163 ± 0.0063
17,UAGUCUCUCACCUUCUCUGAGAGAUAAACA,0.0206 ± 0.0076
18,UAGUCUGUCACCUUCUCUCAGAGAUUAACA,0.064 ± 0.0081
19,UAGUCUGUCACCUUCUCUGAGAGAUUUUGA,0.0133 ± 0.0061
20,UAGUGAGUCACCUUCUCUGAGAGAUAUACA,0.0915 ± 0.025
21,UAGUGACUCACCUUCUCUGAGAGAUUAUGA,0.0729 ± 0.012
